Screens from PubChem BioAssay.
Most compounds without a hit are left out; they make up all but 21% or so of the library.
NS1 inh: qHTS Assay for Inhibitors of Influenza NS1 Protein Function. 270,000 tested, 0.4% active. Potency, µM (highest dose often 46.1 µM), for inactives: at the top dose activity, positive = more growth. AID 2326, 2010; calls by dose curve; also: potency is read from the fitted curve at half-maximal effect; actives are rising curves; nearly all actives have a fitted effect of over 50% in size
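S. cerevisiae expressing influenza A NS1, grown in glucose, washed, then diluted 1:100 into pH 6.0 -URA galactose medium with 23 nl compound. Growth recovery read as OD600; NS1-free strain serves as control.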
Giardia FBPA inh: qHTS Assay for Inhibitors of Fructose-1,6-bisphosphate Aldolase from Giardia Lamblia; AID 2451, 2010; purified Giardia FBPA; A8B2U2; 290,000 tested, 0.71% active; Potency, µM (top dose mostly 59.6 µM), without a hit: at the top dose activity, negative = inhibition, most hits filed as inhibitors; also: potency is read from the fitted curve at half-maximal effect; % is scaled to controls: 0 for no effect and ±100 for the full control effect; nearly all actives have a fitted effect of over 55% in size
Target sequence (A8B2U2 whole entry, looked up): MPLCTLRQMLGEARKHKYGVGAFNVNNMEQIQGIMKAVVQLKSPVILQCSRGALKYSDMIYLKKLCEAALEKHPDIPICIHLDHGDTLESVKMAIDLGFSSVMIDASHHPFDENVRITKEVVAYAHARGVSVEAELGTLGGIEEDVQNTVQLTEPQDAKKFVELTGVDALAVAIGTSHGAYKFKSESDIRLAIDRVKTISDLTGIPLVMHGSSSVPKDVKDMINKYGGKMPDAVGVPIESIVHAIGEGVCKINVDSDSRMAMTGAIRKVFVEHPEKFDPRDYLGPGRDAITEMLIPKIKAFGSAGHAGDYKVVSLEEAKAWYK
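Giardia FBPA (40 nM reagent) was preincubated 10 min at RT with compound (up to 57.5 uM final), then substrate plus GAPDH/TPI/NAD/arsenate coupling system with diaphorase/resazurin was added; resorufin fluorescence (525/598 nm) was read after 20 min.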
CHX counter: Cycloheximide Counterscreen for Small Molecule Inhibitors of Shiga Toxin | cell reporter, cycloheximide protein synthesis inhibition counterscreen | max response, % | 300,000 tested, 12% active | AID 2314, 2010; in the data active = max response mostly above about 13%, no sharp cut-off; inactive = mostly below about 14%; also: read at 38.3 µM for the half of the compounds with a filed dose; 0% is about no effect
Pf growth 96h: Primary qHTS for delayed death inhibitors of the malarial parasite plastid, 96 hour incubation | 320,000 tested, 6.9% active | P. falciparum luciferase reporter growth, 96 h | AID 504834, 2011 | Potency, µM (doses to about 28.7 µM), for the others: at the highest dose activity change, negative = inhibition, actives largely listed as inhibitors; also: potency is read from the fitted curve at half-maximal effect; % is scaled to controls: 0 for no effect and ±100 for the full control effect
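Cell-based qHTS: luciferase-tagged P. falciparum in erythrocytes (2% hematocrit, 0.05% parasitemia final) incubated with compounds for 96 hours, 37 C, 5% CO2; luciferase detection reagent then added and luminescence measured.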
Shiga inhibitor: A qHTS for Small Molecule Inhibitors of Shiga Toxin; inhibition, % at 38.7 µM; 290,000 tested, 9.2% active; AID 2315, 2010; Vero cells, Shiga toxin protein synthesis inhibition reporter; in the data active = inhibition mostly above about 28%, no sharp cut-off; inactive = mostly below about 43%; also: 0% is about no effect
Pf growth 48h: Primary qHTS for delayed death inhibitors of the malarial parasite plastid, 48 hour incubation | P. falciparum luciferase growth in erythrocytes, 48 h | Potency, µM (titrated, usually from 28.7 µM), for inactives: at the top dose activity change, negative = inhibition, actives largely listed as inhibitors | 310,000 tested, 5.9% active; also: potency is read from the fitted curve at half-maximal effect; % is scaled to controls: 0 for no effect and ±100 for the full control effect
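Parasite viability was followed by luminescence of a genomically integrated firefly luciferase. Cultures held 0.1% parasitemia at 2% hematocrit (final), incubated under 5% CO2 at 37 C.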
* marks the source's active call; other numbers are inactive results; ? = inconclusive; · = no result given; + = active, no number; [ ] = remark or other dose. Unless noted, calls follow the shape of the dose curve; as a rule, active = well fitted curve in the direction sought with a large enough effect; inconclusive = small, poorly fitted or top-dose-only effect, or another doubt; inactive = no such curve, though single readings can be large; an effect the other way counts as inactive or inconclusive.

SMILES	NS1 inh	Giardia FBPA inh	CHX counter	Pf growth 96h	Shiga inhibitor	Pf growth 48h
Cc1nc(N2CCOCC2)c2nc(-c3ccccc3)n(CCN(C)C)c2n1	·	6%	·	·	·	·
CC1(C)C2CCC1(C)C(OCC[N+](C)(C)CC(=O)OC1CCCCC1)C2 (stereo not given)	8%	6%	-2	0.52µM*	-14	1.5µM*
COc1ccc2c(c1)Sc1ccccc1N2CCN(C)C	-10%	?	-2	53%	-13	?
Cc1ccc(C)c(NC(=O)CCOc2ccccc2)c1	-4%	5%	-1	?	-8	1%[0.00184 µM]
O=C(N/N=C/c1c(F)cccc1Cl)c1cc(C2CC2)[nH]n1	-7%	-3%	30*	58%	77*	107%
CCN(CC(=O)Nc1cc(Cl)ccc1Cl)C(=O)c1ccc(-n2cccn2)cc1	·	·	·	44%	·	19%
Cc1ccccc1NC(=O)/C(=C/c1ccccc1)c1ccccc1	-21%	1%	1	-2%	-21	?
CCCn1c(-c2ccc(F)cc2)nc2c(NCCCN(CCO)CCO)nc(C)nc21	·	-6%	·	·	·	·
Cc1cc(=O)oc2cc(NC(=O)c3ccccc3OC(F)F)ccc12	4%	·	30*	64%	115*	62%
CC1CN(C)C(C)C/C1=N/Oc1ccccc1[N+](=O)[O-] (stereo not given)	2%	-28%	1	95%	6	31%
Oc1cccc(Nc2nc(NCC3CCCO3)c3ccccc3n2)c1 (stereo not given)	-11%	-24%	8	-18%	11	0.37µM*
CCn1c(CNC(=O)c2ccccc2F)cc2cc(C)ccc21	6%	3%	15*	297%	13	?
COc1cccc(C2C3=C(N=c4s/c(=C\c5ccccc5O)c(=O)n42)c2ccccc2CC3)c1OC (stereo not given)	·	-5%	-2	2.9µM*	20	1.9µM*
CC(C)CN1CCN(CCCc2ccccc2)C(CCO)C1 (stereo not given)	16%	6%	-3	9.3µM*	-7	?
CC(C(=O)NCCCc1ccccc1)n1cccc1C(=O)c1ccccc1 (stereo not given)	-36%	·	8	39%	7	-18%
COc1cc(C(=O)Nc2ccc3c(c2)C(=O)c2ccccc2C3=O)cc(OC)c1OC	-2%	-1%	-1	13%	12	-8%
O=C(Nc1nnc(SCc2ccc(Cl)cc2)s1)c1cnccn1	-4%	16%	-2	1%	15	5%
CCOc1ccc(NC(=O)c2cccs2)c([N+](=O)[O-])c1	?	3%	87*	262%	120*	194%
COc1ccc(C(=O)Sc2ccc(C)cc2)cc1OC	-26%	2%	34*	?	77*	-21%
Cc1ccc(S(=O)(=O)N(C)/N=C/c2ccc(N(C)C)cc2)cc1	-11%	-1%	57*	62%	70*	·
CNC(=O)C(=O)N/N=C/c1cccnc1	15%	20%	13	?	18	24%
CCOc1ccccc1-n1nnnc1SCC(=O)NC(=O)Nc1ccc2c(c1)OCCO2	-1%	-1%	13*	·	20	8%
CCSC1=N/C(=C\C=C2/Oc3ccccc3N2CC)C(=O)S1	-1%	-8%	1	17%	5	80%
Cc1ccc(C(=O)Nc2nc(=O)n(C(=O)c3ccccc3C)s2)cc1	-1%	-17%	13	10%	8	·
Cc1nnc(NC(=O)COc2ccccc2)s1	-12%	-3%	1	33%	-9	·
CCN(CC)CCNC(=O)c1ccc(NC(=O)COc2ccc3c(c2)CCC3)cc1	·	·	·	15µM*	·	?
CCCOC(=O)Nc1nc2ccccc2o1	-9%	0%	26*	126%	144*	130%
CCC(=O)Nc1ccc2oc(-c3cccc(C)c3)nc2c1	-30%	-2%	35*	19%	+	40%
Cc1cc(NC(=O)c2ccccc2Cl)no1	16%	·	54*	·	+	172%
